In PubChem BioAssay (Tox21):
Records with an inconclusive call do not appear. Active and inactive are the calls of the source. Unless noted, the call rests on the fitted dose curve; in most records, active means well fitted curve in the direction sought with a large enough effect in the repeat runs; inconclusive means weak or mixed curves; inactive means no such curve, though single readings can be large; an effect the other way counts as inactive or inconclusive.

Tests used:
[1] = qHTS assay to identify small molecule agonists of the RXR signaling pathway - cell viability counter screen (AID 1159529); further: series mostly up to about 77 µM; nearly all actives have a fitted effect of over 50% in size
Summary of the method: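 CellTiter-Glo luminescence gave viability in the wells also read for beta-lactamase. Cells (RXR-alpha-UAS-bla HEK 293T, 2% charcoal-stripped FBS medium) had 5 hr plating, then 16 hr compound exposure at 37 C; tetraoctyl ammonium bromide served as positive control.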

[2] = qHTS assay to identify small molecule antagonists of the retinoid acid receptor (RAR) signaling pathway - cell viability counter screen (AID 1159551); further: nearly all actives have a fitted effect of over 35% in size
Summary of the method: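 In this counter screen, the RARE-luciferase line C3RL4 was exposed for 6 h at 37 C and 5% CO2 to compounds with retinol at 1 uM final. Cellular ATP, read by luminescence, served as the viability measure.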

[3] = qHTS assay to identify small molecule antagonists of the retinoic acid receptor (RAR) signaling pathway (AID 1159552; further: nearly all actives have a fitted effect of over 50% in size; further: potency means the concentration at half of the fitted maximal effect)
Summary of the method: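 Luminescent RARE reporter read-out in C3RL4 cells: 6 hr co-treatment at 37 C of test compounds with retinol at 1 uM final. Cells plated overnight beforehand; luciferase reagent incubated 30 min at room temperature before reading.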

[4] = qHTS assay to identify small molecule agonists of the retinoic acid receptor (RAR) signaling pathway (AID 1159553); further: potency means the concentration at half of the fitted maximal effect
Summary of the method: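 In this cell-based screen, 1,000 C3RL4 cells per well were cultured overnight, dosed with test chemicals in DMSO for 6 hr, and assessed for RARE luciferase luminescence.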

[5] = biological target: Luciferin 4-monooxygenase (Photinus pyralis) (UniProt P08659); experiment: qHTS assay to identify small molecule inhibitors of firefly luciferase (AID 1224835); further: nearly all actives have a fitted effect of over 25% in size; further: potency means the concentration at half of the fitted maximal effect; on activity change, negative = inhibition: series mostly up to about 120 µM
Summary of the method: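 Biochemical qHTS: compounds run as interplate titrations against purified firefly enzyme, with D-luciferin and ATP each at its KM concentration. Light output recorded by CCD imaging.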

[6] = qHTS assay to identify small molecule agonists of the constitutive androstane receptor (CAR) signaling pathway - cell viability counter screen (AID 1224836); further: series mostly up to about 92 µM; nearly all actives have a fitted effect of over 45% in size
Summary of the method: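 Cell viability multiplexed with the CAR agonist screen: CellTiter-Fluor fluorescence after 23 hr at 37 C. HepG2-CYP2B6-hCAR cells got compounds at 15 concentrations with PK11195 at 0.75 uM final.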

[7] = biological target: Nuclear receptor subfamily 1 group I member 3 (Homo sapiens) (UniProt Q14994); experiment: qHTS assay to identify small molecule antagonists of the constitutive androstane receptor (CAR) signaling pathway (AID 1224838); further: nearly all actives have a fitted effect of over 40% in size; further: potency means the concentration at half of the fitted maximal effect
Summary of the method: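 Inhibition of CITCO-driven (50 nM final) CYP2B6 reporter expression is measured in HepG2 cells stably carrying hCAR. Fifteen compound concentrations are applied for 24 h at 37 C, followed by luciferase luminescence.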

[8] = biological target: Nuclear receptor subfamily 1 group I member 3 (Homo sapiens) (UniProt Q14994); experiment: qHTS assay to identify small molecule agonists of the constitutive androstane receptor (CAR) signaling pathway (AID 1224839); further: nearly all actives have a fitted effect of over 15% in size; further: potency means the concentration at half of the fitted maximal effect; on activation: series mostly up to about 92 µM
Summary of the method: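 Luminescent ONE-Glo read-out after 24 hr, 37 C exposure of double-stable HepG2-CYP2B6-hCAR reporter cells to a 15-point compound series, in the presence of 0.75 uM PK11195 (final).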

[9] = qHTS assay to identify small molecule antagonists of the estrogen related receptor signaling pathway with the pleiotropic PPARgamma coactivator (PGC) from Tox21 10K library - cell viability counter screen (AID 1224840; active means well fitted cell-killing curve with a large enough effect in the repeat runs, not every such curve was filed as active; further: nearly all actives have a fitted effect of over 40% in size; further: potency means the concentration at half of the fitted maximal effect)
Summary of the method: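 Readout: fluorescence intensity from CellTiter-Fluor after 30 min at 37 C/5% CO2. Preceded by 17.5 h treatment of PGC/ERR cells with DMSO-dissolved compounds, added 6 h post-seeding.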

[10] = qHTS assay to identify small molecule antagonists of the estrogen related receptor signaling pathway with the pleiotropic PPARgamma coactivator (PGC) from Tox21 10K library (AID 1224841; call rule not given here; further: actives are mostly falling curves and most rising ones were filed inactive; nearly all actives have a fitted effect of over 50% in size; further: potency means the concentration at half of the fitted maximal effect; on activity, negative = inhibition: series mostly up to about 92 µM)
Summary of the method: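 One-Glo luminescence, measured after half an hour at room temperature, quantified reporter output of PGC/ERR cells. These had been plated at 2,000 per well, incubated 6 h, dosed with compounds in DMSO, then kept 18 h at 37 C.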

[11] = qHTS assay to identify small molecule agonists of the estrogen related receptor signaling pathway with the pleiotropic PPARgamma coactivator (PGC) from Tox21 10K library (AID 1224842); further: nearly all actives have a fitted effect of over 15% in size; further: potency means the concentration at half of the fitted maximal effect
Summary of the method: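 PGC/ERR reporter cell line, 2,000 cells per well, incubated 6 h at 37 C before 23 nL compound in DMSO was added. After 18 h at 37 C, One-Glo luminescence read following 30 min at room temperature.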

[12] = qHTS assay to identify small molecule antagonists of the constitutive androstane receptor (CAR) signaling pathway - cell viability counter screen (AID 1224837); further: nearly all actives have a fitted effect of over 45% in size; further: potency means the concentration at half of the fitted maximal effect; on activity change, negative = cytotoxicity: series mostly up to about 92 µM
Summary of the method: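 CITCO at 50 nM final was added alongside compounds (15 concentrations) to double-stable hCAR/CYP2B6-2.2kb HepG2 cells. Following 23 hr at 37 C, cell viability was quantified by CellTiter-Fluor fluorescence intensity.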

[13] = qHTS assay to identify small molecule antagonists of the estrogen related receptor (ERR) signaling pathway from Tox21 library - cell viability counter screen (AID 1224834); further: nearly all actives have a fitted effect of over 30% in size
Summary of the method: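 Counter screen run in ERR cells (2,000 cells/well): cells pre-incubated 6 h, then treated with compounds for 17.5 h at 37 C. Fluorescence was read 30 min after CellTiter-Fluor addition.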
On the % scale 0 is the no-effect control and ±100 the full control effect.

Sequence of Luciferin 4-monooxygenase (Photinus pyralis) (P08659 whole entry, looked up): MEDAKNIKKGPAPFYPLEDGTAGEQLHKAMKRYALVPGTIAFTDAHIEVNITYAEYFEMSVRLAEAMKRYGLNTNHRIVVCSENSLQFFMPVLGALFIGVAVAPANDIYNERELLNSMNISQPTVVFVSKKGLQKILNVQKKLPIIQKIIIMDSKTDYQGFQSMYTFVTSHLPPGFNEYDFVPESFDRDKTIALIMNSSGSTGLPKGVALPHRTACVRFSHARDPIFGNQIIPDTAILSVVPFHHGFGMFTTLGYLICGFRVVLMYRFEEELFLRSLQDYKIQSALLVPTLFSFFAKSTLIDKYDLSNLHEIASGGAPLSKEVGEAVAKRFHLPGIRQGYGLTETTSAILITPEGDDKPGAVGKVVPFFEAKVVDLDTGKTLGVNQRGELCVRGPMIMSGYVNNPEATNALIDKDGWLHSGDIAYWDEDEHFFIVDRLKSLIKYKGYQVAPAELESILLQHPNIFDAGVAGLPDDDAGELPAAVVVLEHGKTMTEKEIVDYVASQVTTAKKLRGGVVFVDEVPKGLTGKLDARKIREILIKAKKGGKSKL
Sequence of Nuclear receptor subfamily 1 group I member 3 (Homo sapiens) (Q14994 whole entry, looked up): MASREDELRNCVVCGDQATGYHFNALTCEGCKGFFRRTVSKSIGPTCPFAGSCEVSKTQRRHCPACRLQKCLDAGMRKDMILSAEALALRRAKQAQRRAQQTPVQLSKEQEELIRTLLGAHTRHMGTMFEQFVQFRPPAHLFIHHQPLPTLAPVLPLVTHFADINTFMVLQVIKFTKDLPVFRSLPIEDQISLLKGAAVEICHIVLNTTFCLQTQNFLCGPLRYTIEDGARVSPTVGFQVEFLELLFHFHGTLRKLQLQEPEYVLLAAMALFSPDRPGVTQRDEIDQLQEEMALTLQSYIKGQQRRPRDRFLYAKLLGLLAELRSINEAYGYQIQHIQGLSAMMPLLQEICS

Nc1ccc(Oc2ccc(N)c(N)c2)cc1
inactive: Potency [1] | outcome [2] | Potency [3] | Potency [6] | Potency [7] | Potency [10]
active: Potency [4] 1.72 µM | Potency [5] 7.96 µM | Potency [8] 2.43 µM | Potency [9] 48.6 µM | Potency [11] 9.69 µM

CC1(O)CSC(C)(O)CS1 (centres undefined)
inactive: Potency [1] | outcome [2] | Potency [3] | Potency [4] | Potency [5] | Potency [6] | Potency [12] | Potency [7] | Potency [8] | Potency [9]

O=C(O)c1ccccc1Nc1cc(Cl)ccc1C(=O)O
inactive: activity change, negative = cytotoxicity [1] -23.8% [at 15.8 µM] | activity change, negative = cytotoxicity [2] -3.95% [at 19 µM] | activity, negative = inhibition [3] -145% [at 19 µM] | viability change, negative = cytotoxic [13] -1.64% [at 19 µM] | activity change, negative = inhibition [5] -7.25% [at 23.6 µM] | viability change, negative = cytotoxic [6] -10% [at 19 µM] | activity change, negative = cytotoxicity [12] -10.7% [at 19 µM] | activity, negative = inhibition [7] -20% [at 19 µM] | activation [8] -3.13% [at 19 µM] | viability change, negative = cytotoxic [9] -4.89% [at 19 µM] | activity, negative = inhibition [10] 1.12% [at 19 µM] | activation [11] 0.171% [at 19 µM]

Cc1ccc([N+](=O)[O-])c(N)c1
inactive: Potency [1] | outcome [2] | Potency [6] | Potency [12] | Potency [7] | Potency [8] | Potency [9] | Potency [10] | Potency [11]

CC[C@H]1CC[C@H](NCc2cc3c(cc2OC)[C@H]2C[C@H]2C(=O)N3C)[C@H](c2ccccc2)N1
active: Potency [3] 13.7 µM | Potency [10] 21.7 µM
inactive: Potency [1] | outcome [2] | Potency [5] | Potency [11]

CC1CN(c2ccccc2)NC1=O (centres undefined)
inactive: Potency [1] | outcome [2] | Potency [3] | Potency [13] | Potency [5] | Potency [6] | Potency [12] | Potency [7] | Potency [9]

C/C(=N\O)[C@@H](C)NCC(C)(C)CN[C@H](C)/C(C)=N/O
inactive: Potency [1] | outcome [2] | Potency [3] | Potency [4] | Potency [13] | Potency [5] | Potency [6] | Potency [12] | Potency [9]

CC(C)c1ccccc1
inactive: Potency [1] | outcome [2] | Potency [3] | Potency [13] | Potency [5] | Potency [6] | Potency [12] | Potency [7] | Potency [8] | Potency [9]

C[C@@H]1CN(c2c(F)c(N)c3c(=O)c(C(=O)O)cn(C4CC4)c3c2F)C[C@H](C)N1
inactive: activity change, negative = cytotoxicity [1] 8.39% [at 15.8 µM] | activity change, negative = cytotoxicity [2] 2.38% [at 19 µM] | activity, negative = inhibition [3] 6.27% [at 19 µM] | Potency [4] | viability change, negative = cytotoxic [13] -1.89% [at 19 µM] | activity change, negative = inhibition [5] 0.766% [at 23.6 µM] | viability change, negative = cytotoxic [6] -2.59% [at 19 µM] | activity change, negative = cytotoxicity [12] 0.653% [at 19 µM] | viability change, negative = cytotoxic [9] -4.64% [at 19 µM]

CC1=CC(=O)CC(C)(C)C1=O
inactive: Potency [1] | outcome [2] | Potency [3] | Potency [4] | Potency [5] | Potency [6] | Potency [12] | Potency [7] | Potency [8] | Potency [9]

CC(C)S
inactive: Potency [1] | outcome [2] | Potency [3] | Potency [4] | Potency [13] | Potency [5] | Potency [6] | Potency [12] | Potency [9] | Potency [10] | Potency [11]

CCCCNC(=S)NCCCC
active: Potency [12] 48.6 µM | Potency [7] 48.6 µM
inactive: Potency [1] | outcome [2] | Potency [3] | Potency [5] | Potency [8] | Potency [11]
